This note sets out measurements from PubChem BioAssay AID1347170 (National Center for Advancing Translational Sciences (NCATS), 2019).

Results filed as inconclusive are left out. Entries that show only a call come without a potency. Active and inactive are the calls of the source. The call rests on the fitted dose curve; in most records, active means well fitted cell-killing curve with a large enough effect; inconclusive means small, poorly fitted or top-dose-only effect, or another doubt; inactive means flat fitted curve, though single readings scatter.

This experiment in a line: Vero cells viability counterscreen for qRT-PCR qHTS assay of selected Zika virus inhibitors. The following applies: CellTiter-Glo ATP luminescence, 24 h; series mostly up to 41.8 µM. The text has this: Assay Submitters (PI): Avindra Nath, Ph.D., National Institute of Neurological Disorders and Stroke (NINDS), Bethesda, MD Radhakrishnan Padmanabhan, Ph.D., Georgetown University (GU), Washington D.C. Zika Virus causes congenital defects, including microcephaly and is associated with Guillain-Barre syndrome, eningoencephalitis and myelitis in infected adult. […] Using a target-based approach, we hope to establish a screening paradigm to uncover novel, cell-active NS2B-NS3 protease (Zika Virus) specific inhibitors from NCATS' collection of small molecules using qHTS. […] Four assay panel was created to identify potential Zika Virus inhibitors. Namely, (1) GU unlinked NS2B-NS3 AMC tagged protease qHTS, (2) GU unlinked NS2B-NS3 Rhodamine tagged protease qHTS, (3) NINDS linked NS2B-NS3 AMC tagged protease qHTS, (4) NINDS linked NS2B-NS3 Rhodamine tagged protease qHTS. Inhibitors of the Zika virus primary screens are confirmed using qRT-PCR secondary assays, mCherry orthogonal assay, and Vero cells viability counterscreen. Cytotoxic compounds identified in the Vero cell viability counterscreen were excluded from the list of potential Zika virus inhibitors. Early Translation Branch (ETB) National Center for Advancing Translational Sciences (NCATS), Rockville, MD National Institute of Health (NIH), Bethesda, Maryland
Vero Cell Viability Assay: Vero cell cytotoxicity was determined using a luminescent readout with CellTiter Glo reagent (Promega, Madison, WI), which is based on measuring the ATP content within cells. Briefly, 4 uL of Vero cells at 2.5 x 10^5 cells/mL in DMEM containing 4% FBS were dispensed into 1536-well solid bottom tissue treated white plate using a Multidrop Combi dispenser (Thermo Scientific). Plates were incubated at 37 degrees C, 95% humidity, and 5% CO2 overnight to allow for cell attachment. Compounds were dissolved in DMSO at different concentrations and transferred via pintool (Wako Automation), for a final concentration of 57 uM - 0.029 uM. Plates were again incubated for 24 hours, followed by a 2 uL addition of CellTiter Glo. Finally, plates were incubated for 30 minutes at 37 degrees C and 5% CO2 before being read on a ViewLux (Perkin Elmer) for luminescence.
For orientation: A counterscreen serves to expose hits that act by an unwanted route or on another target.
With `O=C(O)c1ccc2c(ccc3nn(-c4ccc(/C=C/c5ccc(-n6nc7ccc8cc(C(=O)O)ccc8c7n6)cc5[S+](=O)([O-])[O-])c([S+](=O)([O-])[O-])c4)nc32)c1`, the Potency result is “inactive”. On the same count and under the same terms, the same measure for `COc1cc(Nc2nc3ccccc3nc2NS(=O)(=O)c2cccc(NC(=O)c3ccc(C)c(OC)c3)c2)cc(OC)c1`: “inactive”.

On to `Cc1ccc2nc(NS(=O)(=O)c3ccc(Cl)cc3)c(Nc3ccc(C(=O)O)cc3)nc2c1`, for which the Potency result is “inactive”. On the same count and under the same terms, the same measure for `O=C(O)c1ccc(S(=O)(=O)N(Cc2ccc(OC(F)(F)F)cc2)c2ncc(C(F)(F)F)cc2Cl)cc1`: “inactive”.

For the compound `CCCCCc1ccc(/C=C/C(=O)Nc2cc(Cl)ccc2C(=O)O)cc1`, the Potency entry was “inactive”. Still for that read-out and setting: the same measure for `COc1cnc(-c2ccc(Cn3c(CC(C)(C)C(=O)O)c(SC(C)(C)C)c4cc(OC[C@@H]5Cc6ccccc6N5C(C)=O)ccc43)cc2)nc1`: “inactive”; for `CC(C)=CCc1c2c(c3occ(-c4ccc(O)c(O)c4)c(=O)c3c1O)C=CC(C)(C)O2`: 8.91 µM (active). On the same count and under the same terms, the same measure for `CO[C@H]1C[C@@H](O[C@@H]2/C(C)=C/C[C@@H]3C[C@@H](C[C@]4(CC[C@H](C)[C@@H](C5CCCCC5)O4)O3)OC(=O)[C@@H]3C=C(C)/C(=N/O)[C@H]4OC/C(=C\C=C\[C@@H]2C)[C@]43O)O[C@@H](C)[C@H]1O`: 25.1 µM (active). Same read-out and setting: the same measure for `CCOC(=O)c1ccc(N2C(=O)c3n[nH]c(-c4cccs4)c3C2c2ccc(C(C)(C)C)cc2)cc1` (stereo not given): “inactive”; for `CC(C)=CCCC1(C)C=Cc2c(O)c3c(c(CC=C(C)C)c2O1)OC12C(=CCCC1C(C)(C)O[C@@]2(C/C=C(\C)C(=O)O)C(=O)O)C3=O` (stereo not given in full): “inactive”. In the case of `Oc1cc2ccccc2c2ccccc12`, the Potency was 11.2 µM (active). Same read-out and setting: the same measure for `CCCCCCCOc1cc2c(cc1/C(C)=C/c1ccc(C(=O)O)cc1)C(C)(C)CCS2(=O)=O`: “inactive”; for `CC(C)c1cccc2c(-c3ccccc3)cc(-c3ccc(-c4ccc(C(=O)O)cc4)[nH]3)nc12`: 25.1 µM (active). The same measure, in the same setting: the same measure for `CN(Cc1ccc(C(=O)O)cc1)c1ccc(OCc2c(-c3c(Cl)cccc3Cl)noc2C2CC2)nc1C(F)(F)F`: “inactive”.

With `Cc1ccc2c(=O)c3ccccc3n(CCCN)c2c1C`, the Potency result is “inactive”.

For `CCOc1c2c(c(OCC)c3ccccc13)C(=O)N(c1ccc(CC(=O)NS(=O)(=O)c3ccccc3)cc1)C2`, the Potency entry was “inactive”. On the same count and under the same terms, the same measure for `O=C(c1cc(O)c(O)c([N+](=O)[O-])c1)c1ccccc1F`: “inactive”. Still for that read-out and setting: the same measure for `O=C(O)Cn1nnc(-c2cc(N3CCC(Oc4cc(F)ccc4Br)CC3)no2)n1`: “inactive”. On the same count and under the same terms, the same measure for `CC(Oc1ccccc1)C(=O)Nc1ccc(C(=O)OCc2cc(=O)n3nc(C4CC4)sc3n2)cc1` (stereo not given): “inactive”; for `COc1cccc(-n2nc(C(=O)O)cc2-c2ccc(C3CCCCC3)c(Cl)c2)c1`: “inactive”; for `COc1cc(C(=O)NS(=O)(=O)c2ccccc2C)ccc1Cc1cn(C)c2ccc(NC(=O)OC3CCCC3)cc12`: “inactive”. Take `C=C1c2cccc(O)c2C(O)=C2C(=O)[C@]3(O)C(O)=C(C(N)=O)C(=O)[C@@H](N(C)C)[C@@H]3[C@@H](O)[C@H]12`: the Potency entry is “inactive”.

For `O=C(O)c1ccc(CCCc2ccc(OCCc3ccc(F)cc3)cc2)o1`, the Potency result is “inactive”. On the same count and under the same terms, the same measure for `CCc1oc2ccccc2c1C(=O)c1cc(Br)c(O)c(Br)c1`: “inactive”; for `CN(CC(=O)N(Cc1ccc(C2CCCCC2)cc1)c1ccc(C(=O)O)cc1)S(=O)(=O)c1c(F)c(F)c(F)c(F)c1F`: 7.94 µM (active); for `Cc1ccn(-c2ccc(-c3ncco3)cc2)c(=O)c1-c1ccc2nc(N)ncc2c1`: “inactive”. Same read-out and setting: the same measure for `O=C(O)Cc1cccc(OCCCN(Cc2cccc(C(F)(F)F)c2Cl)CC(c2ccccc2)c2ccccc2)c1`: “inactive”; for `COc1ccccc1-c1cccc(-c2c(O)c3cc(C#N)c(Cl)cc3[nH]c2=O)c1`: “inactive”. Take `Cc1cc(C(C#N)c2ccc(Cl)cc2)c(Cl)cc1NC(=O)c1cc(I)cc(I)c1O` (stereo not given): the Potency was 31.6 µM (active).

`CC(=O)O[C@@H]1C[C@]2(C)[C@@]3(CCC4[C@@]5(C)CC[C@H](O[C@@H]6O[C@H](C(=O)O)[C@@H](O)[C@H](O[C@@H]7O[C@H](CO)[C@H](O)[C@H](O)[C@H]7O[C@@H]7O[C@@H](C)[C@H](O)[C@@H](O)[C@H]7O[C@@H]7OC[C@](O)(CO)[C@H]7O)[C@H]6O[C@@H]6O[C@H](CO)[C@H](O)[C@H](O)[C@H]6O)C(C)(C)C5CC[C@]42C)O[C@@H](O)[C@]12C3CC(C)(C)[C@@H](OC(=O)/C=C/c1ccc(O)c(O)c1)[C@@H]2OC(=O)/C=C/c1ccccc1` (stereo not given in full): the activity change, negative = cytotoxicity is 2.61% [at 7.93 µM] (inactive). In the case of `C/C(=C\c1ccc(C(=O)O)cc1)c1ccc2c(c1)C(C)(C)CCC2(C)C`, the Potency entry was “inactive”. The same measure, in the same setting: the same measure for `O=C(O)C1(Cc2cccc(Nc3nccs3)n2)CCC(Oc2cccc(Cl)c2F)CC1` (stereo not given): “inactive”; for `CCOc1ccc(-c2cc(NC(=O)c3c(F)cccc3F)c(C(=O)O)s2)cc1`: “inactive”. The same measure, in the same setting: the same measure for `CC(C)c1ccc2c(c1)c(SC(C)(C)C)c(CC(C)(C)C(=O)O)n2Cc1ccc(Cl)cc1`: 15.8 µM (active). For `CC[C@H](C)[C@H]1O[C@]2(CC[C@@H]1C)C[C@@H]1C[C@@H](C/C=C(\C)[C@@H](O[C@H]3C[C@H](OC)[C@@H](O[C@H]4C[C@H](OC)[C@@H](O)[C@H](C)O4)[C@H](C)O3)[C@@H](C)/C=C/C=C3\CO[C@@H]4[C@H](O)C(C)=C[C@@H](C(=O)O1)[C@]34O)O2`, the Potency was 11.2 µM (active).

Consider `CC(=O)Nc1ccc([C@H](C)C(=O)Nc2ncc(C(C)C)s2)cc1`, for which the Potency was 2.82 µM (active). Same read-out and setting: the same measure for `N#CC1(c2cccc(C(=O)Nc3cc(Oc4ccc5nc(NC(=O)C6CC6)sc5n4)ccc3F)c2Cl)CC1`: “inactive”. Same read-out and setting: the same measure for `CC1(C)CC[C@]2(C(=O)O)CC[C@]3(C)C(=CCC4[C@@]5(C)C[C@@H](O)[C@H](O)C(C)(C)C5CC[C@]43C)C2C1` (stereo not given in full): “inactive”. Still for that read-out and setting: the same measure for `COc1cc2c(c(O)c1OC/C=C(\C)CC/C=C(/C)CCC=C(C)C)CN(C(CCC(=O)O)C(=O)O)C2=O` (stereo not given): “inactive”; for `N#CC1C(=O)Nc2scc(-c3ccc(-c4ccccc4O)cc3)c2C1=O` (stereo not given): “inactive”.
